Screening data (PubChem)
FLuc inh – Firefly luciferase inhibition profiling of diverse chemical library using quantitative high-throughput screening. hit rate 2.5% among 76,000. purified P. pyralis luciferase, luminescence, biochemical. Luciferin 4-monooxygenase (Photinus pyralis), P08659. Potency, µM (top dose mostly 115 µM), hits mostly inhibitors; note: nearly all actives have a fitted effect of over 65% in size
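Inhibitors were tested against purified firefly luciferase in a biochemical, low-substrate format (both substrates at 10uM) and luminescence measured with a CCD imager.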
3T3 cytotox – Cytotoxic Profiling in NIH 3T3 Cell Line of Diverse Libraries Using Quantitative High-Throughput Screening | hit rate 4.3% among 94,000 | Potency, µM (titrated, usually from 96.7 µM), inactives show top-dose activity change, negative = cytotoxicity, most hits filed as inhibitors | NIH 3T3 viability, CellTiter-Glo ATP luminescence, 48-72 h; note: nearly all actives have a fitted effect of over 55% in size
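Luminescent ATP readout (CellTiter-Glo, 10 min RT) after 48 or 72 hr compound exposure of NIH 3T3 cells seeded at 400 cells/well in 1536-well format; quantitative HTS.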
GPT2 inhibitor – Primary qHTS assay for inhibitors of Glutamate pyruvate transaminase 2 (GPT2) | Alanine aminotransferase 2 (Homo sapiens), Q8TD30 | Recombinant GPT2, coupled pyruvate oxidase/HRP Amplex Red fluorescence | Potency, µM (doses to about 57.7 µM), without a hit: top-dose activity change, negative = inhibition, hits mostly inhibitors | hit rate 0.25% among 100,000; note: nearly all actives have a fitted effect of over 60% in size
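Recombinant GPT2 (10ng/uL) with 250uM a-KG and 2mM L-alanine, 30 min at room temperature, in HEPES pH 7.5 buffer. Pyruvate detected by pyruvate oxidase/HRP/Amplex Red fluorescence after 30 min in the dark; AOA (50uM) as positive control.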
HEK cytotox – Cytotoxic Profiling in HEK 293 Cell Line of Diverse Libraries Using Quantitative High-Throughput Screening; hit rate 6.6% among 94,000; Potency, µM (titrated, usually from 115 µM), inactives show at the top dose activity change, negative = cytotoxicity, hits mostly inhibitors; HEK 293 viability, ATP luminescence (CellTiter-Glo), 48-72 h; note: nearly all actives have a fitted effect of over 60% in size
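Cells seeded first (HEK 293, 250 cells/well), then compound added by pintool. Incubation ran 48 or 72 hr at 37 degree Celsius. CellTiter-Glo was added and luminescence imaged after 10 min at room temperature.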
NPR1 antag – Natriuretic polypeptide receptor (hNpr1) antagonism - Primary qHTS | Atrial natriuretic peptide receptor 1 (Homo sapiens), P16066 | HEK293 hNpr1 GloSensor cGMP, ANP-stimulated luminescence | Potency, µM (top dose mostly 46.3 µM), inactives show at the top dose activity change, negative = inhibition, usual class: inhibitors | hit rate 1.6% among 76,000 | AID 1347048, 2019; calls by dose curve; note: nearly all actives have a fitted effect of over 60% in size
Target sequence (P16066 whole entry, looked up): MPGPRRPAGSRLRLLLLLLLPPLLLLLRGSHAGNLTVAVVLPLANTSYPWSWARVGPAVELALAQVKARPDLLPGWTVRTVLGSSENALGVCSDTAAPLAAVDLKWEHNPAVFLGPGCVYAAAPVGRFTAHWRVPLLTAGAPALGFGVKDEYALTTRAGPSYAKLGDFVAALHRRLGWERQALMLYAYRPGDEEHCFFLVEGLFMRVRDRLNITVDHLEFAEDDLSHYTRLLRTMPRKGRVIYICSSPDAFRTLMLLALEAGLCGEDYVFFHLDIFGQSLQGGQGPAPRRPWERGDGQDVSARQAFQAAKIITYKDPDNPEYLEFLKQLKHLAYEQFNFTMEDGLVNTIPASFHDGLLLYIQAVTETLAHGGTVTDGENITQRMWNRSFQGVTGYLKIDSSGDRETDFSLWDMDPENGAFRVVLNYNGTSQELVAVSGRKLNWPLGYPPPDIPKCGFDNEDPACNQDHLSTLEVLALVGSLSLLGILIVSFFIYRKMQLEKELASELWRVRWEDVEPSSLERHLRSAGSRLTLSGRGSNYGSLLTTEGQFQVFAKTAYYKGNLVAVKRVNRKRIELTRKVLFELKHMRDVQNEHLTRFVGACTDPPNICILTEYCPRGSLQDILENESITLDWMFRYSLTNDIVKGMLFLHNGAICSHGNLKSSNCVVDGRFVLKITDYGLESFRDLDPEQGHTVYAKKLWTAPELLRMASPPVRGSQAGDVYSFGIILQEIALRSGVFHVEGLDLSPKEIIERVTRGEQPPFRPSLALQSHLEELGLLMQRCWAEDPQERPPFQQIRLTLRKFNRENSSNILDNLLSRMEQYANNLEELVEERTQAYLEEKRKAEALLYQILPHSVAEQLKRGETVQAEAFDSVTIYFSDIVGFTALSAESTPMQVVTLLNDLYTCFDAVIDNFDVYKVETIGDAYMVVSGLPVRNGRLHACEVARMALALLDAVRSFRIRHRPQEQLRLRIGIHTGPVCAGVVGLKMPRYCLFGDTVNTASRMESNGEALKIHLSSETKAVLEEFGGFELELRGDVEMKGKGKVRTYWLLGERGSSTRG
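HEK293 cells stably expressing human Npr1 and cGMP GloSensor pGS-40F, loaded 2 h with 2% GloSensor reagent, given compound 30 min at room temperature. Luminescence read before and 20 min after 0.1 nM hNppA.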
Numbers without * were called inactive; i = inactive; ? = inconclusive; · = not tested or not shown; [ ] = remark or other dose. Only some compounds are listed: those with a hit (about 10% of all), similar ones and a draw of the others. Unless noted, calls come from the whole dose curve; as a rule, active = well fitted curve in the direction sought with a large enough effect; inconclusive = small, poorly fitted or top-dose-only effect, or another doubt; inactive = no such curve, though single readings can be large; an effect the other way counts as inactive or inconclusive. % is set by controls: 0 for no effect and ±100 for the full control effect; potency is the fitted concentration of half-maximal effect.

SMILES | FLuc inh | 3T3 cytotox | GPT2 inhibitor | HEK cytotox | NPR1 antag
CC(=O)N1CCC(c2nnc3n2C(C(=O)NCCc2ccc(Cl)cc2)CC3)CC1 (stereo not given) | · | -14.0%[138 µM] | i | -23.9%[172 µM] | ·
COc1ccc(CN2CCNc3cc(-c4ccnc(C)c4)ncc3C2)cc1 | ? | ? | 3.7%[88.5 µM] | 89.1µM* | -3.3%[70.6 µM]
CC(C)(C)C1CCC2(CC1)NC(=O)N(CC(=O)Nc1ccc(F)cc1F)C2=O (stereo not given) | i | -41.8% | ? | ? | -7.5%
NC(=O)c1cc(-c2ccccc2F)cc2c1OCCN2Cc1cccnc1 | i | ? | -0.7%[88.5 µM] | ? | -18.4%[70.6 µM]
COC(=O)c1c(S(=O)(=O)N2CCCCCCC2)sc2c1CCN(C(=O)C1CC=CCC1)C2 (stereo not given) | i | ? | -5.7% | 44.7µM* | -11.6%
Cc1cn2nc(C(=O)Nc3ccc4c(c3)OCO4)cc2c(N2CCCC2)n1 | ? | 0.1% | i | -1.7% | -17.3%
O=C(O)c1ccccc1C(=O)Nc1ccc(-c2ccccc2)cc1 | · | · | i | · | ·
COc1cc(C)c(-c2nc(CN3CCCC(CN)C3)c(C)o2)cc1C (stereo not given) | i | 25.1µM* | -21.3% | 31.6µM* | -2.0%
O=C(NCc1ccc2c(c1)OCO2)C1CCCN(Cc2cccc(-c3ccc(F)cc3F)c2)C1 (stereo not given) | · | ? | i | ? | ·
Cc1ccc([S+](=O)([O-])N2CCc3nc(-c4ccc(Cl)cc4)nc(-c4ccccc4)c3C2)cc1 | 28.2µM* | -12.6% | 4.5% | ? | -2.0%
Cc1ccc(C2Cn3nnc(-c4noc(-c5ccccn5)n4)c3CO2)cc1 (stereo not given) | i | 4.1% | -1.1% | 5.4% | 5.8%
C=CCNC(=O)c1coc(COc2ccc3c(c2)C(c2cccc(F)c2)N(C(=O)C2CC2)CC3)n1 (stereo not given) | i | ? | -6.4% | ? | -16.5%
Cc1noc(C)c1S(=O)(=O)N1CCC2(CC1)N(c1ccccc1)C(=O)CS2=O (stereo not given) | · | i | -7.9% | i | ·
Cc1cc(=O)n(CC(=O)NCc2ccccc2Br)c(N(C)Cc2ccccc2)n1 | i | ? | i | ? | -14.3%
COc1ccc(F)cc1-c1cccc(C(=O)NCCNC(=O)c2ccc(C)cc2)c1 | · | -32.1% | i | ? | ·
COCCNc1ncc(-c2cccc(F)c2)c2c1OCC2 | 79.4µM* | ? | i | ? | -1.5%[70.6 µM]
Cc1ccc(Nc2ccnc(N3CCC(NC(=O)C4CC4)CC3)n2)cc1 | · | ? | i | 44.7µM* | ·
COc1ccccc1-c1cc2[nH]ccc2c(C(=O)NCc2c(C)cc(C)[nH]c2=O)n1 | i | ? | ? | ? | -4.0%[70.6 µM]
CNC(=O)c1cccc(-c2cnc3[nH]cc(CC(=O)Nc4ccccc4Cl)c3c2)c1 | ? | ? | -15.2%[88.5 µM] | 89.1µM* | 1.4%[70.6 µM]
COc1cccc(CNC(=O)c2ccc3nc(-c4cccc(C)n4)oc3c2)c1 | · | ? | -11.3% | ? | ·
Cn1ncc2c(C(=O)NC3CCOC3)cc(-c3cccc(F)c3)nc21 (stereo not given) | · | ? | · | -23.2% | ·
CC(C)c1nc2c(c(-c3ccc(Cl)cc3)n1)CCN(Cc1ccc(C#N)cc1)CC2 | · | ? | -8.9% | 39.8µM* | ·
CC(NC(=O)C1CCN(c2nccc(Nc3ccccc3Cl)n2)CC1)c1ccc(F)cc1 (stereo not given) | · | 31.6µM* | i | 39.8µM* | ·
CCN(CC)C(=O)C[C@@H]1CCNC[C@@H]1Cc1cc(CC2CCCCC2)on1 | i | 25.1µM* | -3.3%[88.5 µM] | 70.8µM* | 2.6%[70.6 µM]
O=C(Cc1ccccc1O)NCc1cccnc1Oc1ccc(F)cc1F | i | -29.5% | i | ? | -1.5%
SMILES | FLuc inh | 3T3 cytotox | GPT2 inhibitor | HEK cytotox | NPR1 antag
Oc1ccc(-c2nc(C3CC3)nc3c2CCN(Cc2ccccc2C(F)(F)F)CC3)cc1 | i | 31.6µM* | i | 31.6µM* | -0.2%
CO[C@H]1[C@H](NC(=O)c2cc3ccccc3n2C)c2ccccc2C12CCNCC2 | i | 22.4µM* | -2.5% | 35.5µM* | 2.6%
COc1ccnc(-c2nnc3ccc(NCc4cnccn4)nn23)c1 | · | · | -5.8%[88.5 µM] | · | ·
Cc1ccc(C(=O)N2Cc3ccccc3OC3(CCN(C(C)C)CC3)C2)cn1 | · | -12.6% | i | 0.5% | ·
CC1=C[C@@H](CNC(=O)c2ccc(F)cc2)[C@H](C(C)C)C[C@H]1Cc1nnc(-c2ccncc2)o1 | i | ? | -13.3% | 35.5µM* | ?
CCOc1ccccc1NC(=O)Cn1c(N(C)Cc2ccccc2)nc(C)cc1=O | i | ? | -1.6% | 35.5µM* | -13.0%
CC1=C[C@@H](CNC(=O)C(C)(C)C)[C@H](C(C)C)C[C@H]1Cc1nnc(-c2ccncc2)o1 | i | -19.7%[174 µM] | 0.3%[88.5 µM] | 79.4µM* | -29.3%[70.6 µM]
COc1ccc(OCC2(C)COc3ccc(C(=O)NCc4ccc(F)cc4)cc3N2)cc1 (stereo not given) | i | 28.2µM* | 2.0%[88.5 µM] | 28.2µM* | -29.6%[70.6 µM]
CCc1nc2c(c(-c3ccc(OC)cc3)n1)CCN(C(=O)c1ccccc1F)CC2 | · | 39.8µM* | i | -18.7% | ·
C[S+](=O)([O-])Nc1cccc(Nc2cnc3ccc(-c4ccc(F)cc4)nn23)c1 | ? | ? | ? | 79.4µM* | -20.8%[70.6 µM]
N#Cc1cccnc1-c1ccc(C(=O)N2CCC(N[S+](=O)([O-])c3ccccc3)CC2)cc1 | · | -29.1% | ? | -22.6% | ·
COc1ccccc1-c1cccc(CN2CCCC(C(=O)N3CCN(Cc4ccccc4)CC3)C2)c1 (stereo not given) | · | 35.5µM* | -16.2% | 39.8µM* | ·
Cc1ccc(C)c(NS(=O)(=O)c2cc(C(=O)Nc3ccccc3-c3ccccc3)ccc2C)c1 | · | · | -8.2% | · | ·
COc1ccc(CN2C[C@@H]3C[C@@H](C(=O)O)N(C(C)=O)c4cccc(c43)C2=O)cc1 | · | ? | 2.8%[27.3 µM] | ? | ·
Cc1ccc(C(=O)N(CC(C)C)CC2CN(C(=O)Nc3cccc(Cl)c3)CCO2)cc1 (stereo not given) | i | ? | i | 39.8µM* | -13.4%
Cc1ccc(Nc2ccnc(N3CCN(C(=O)c4ccccc4Cl)CC3)n2)cc1 | · | ? | i | 39.8µM* | ·
CC(C)c1nc2c(c(-c3ccc(O)cc3)n1)CCN(Cc1ccc(F)cc1)CC2 | i | ? | -0.5% | ? | 2.6%
